# Test results reported in PubChem BioAssay (NCATS).
# Inconclusive results are not listed. A call without a number means that no potency is given here. Calls of active or inactive are those of the source. Unless noted, calls follow the shape of the dose curve; as a rule, active = well fitted curve in the direction sought with a large enough effect; inconclusive = small, poorly fitted or top-dose-only effect, or another doubt; inactive = no such curve, though single readings can be large; an effect the other way counts as inactive or inconclusive.
# Tests used:
# [1] = Validation of Assay for Modulators of Lamin A Splicing (AID 1459; active = well fitted curve in the direction sought with a large enough effect in the signal ratio; the % refers to the signal ratio;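 also: cells exposed to compound for two days before reading; ratio rise marks activators and ratio drop marks inhibitors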)
# Method in brief: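 S3 HeLa stably expressing lamin A-EGFP splicing minigene and DsRed2, 600 cells/well in Opti-MEM with 2% FBS, treated 48 h at 37C; laser-scanning cytometry gives GFP/RFP total intensity ratio; ancitabine positive control, 0.5% DMSO vehicle.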
# [2] = Counterscreen for APE1 Inhibitors: Fluorescent Dye Displacement Validation Assay (AID 1707)
# Method in brief: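 Counterscreen flags promiscuous DNA binders: compounds displacing ThO from duplex DNA (abasic THF site, 50 nM) reduce 540 nm emission (480 nm excitation). ThO 250 nM final; Tris-HCl pH 7.5 with NaCl, MgCl2 and Tween-20.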
# [3] = biological target: Endonuclease 4 (Escherichia coli (strain K12)) (UniProt P0A6C1); test: Counterscreen for APE1 Inhibitors: qHTS Validation Assay for Inhibitors of Endonuclease IV (AID 1708)
# Method in brief: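 The reaction buffer contained 50 mM Tris-HCl pH 7.5, 50 mM NaCl, 2 mM MgCl2, 1 mM DTT and 0.01% Tween-20. Incision of a 50 nM fluorophore/quencher THF substrate by 2 nM enzyme was measured kinetically.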
# [4] = biological target: ATP-dependent DNA helicase Q1 (Homo sapiens) (UniProt P46063); test: qHTS Validation Assay for Inhibitors of RecQ-Like Dna Helicase 1 (RECQ1) (AID 2353)
# Method in brief: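 RECQ1T1 50 nM; forked duplex (20 bp + 30-nt ss tails) 200 nM, ATP 2 mM final; pH 8.0, 2 mM MgCl2, 2.5 ug/ml poly(dI-dC); 15 min compound preincubation; discontinuous kinetic read over 2 h at RT.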
# [5] = biological target: M-phase phosphoprotein 8 (Homo sapiens) (UniProt Q99549); test: qHTS Validation Assay for Inhibitors for MPP8 Chromodomain Interactions with Methylated Histone Tails (AID 488949); also: top concentration of the series differs between compounds; nearly all actives have a fitted effect of over 55% in size
# Method in brief: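 MPP8 (50 nM) was pre-bound to 50 nM biotinylated H3(1-18)K9me3 peptide in PBS pH 7.4 with 0.01% Tween-20. Compounds were then added for 30 min at room temperature, and complex disruption was read by AlphaScreen with streptavidin donor and nickel-chelate acceptor beads.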
# [6] = biological target: Thyrotropin receptor (Homo sapiens) (UniProt P16473); test: qHTS Assay for Antagonists of the Thyroid Stimulating Hormone Receptor (AID 488980)
# Method in brief: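 TSHR-transfected HEK293 cells (2000/well) in HEPES-buffered HBSS with 70 uM RO 20-1724 were stimulated with 4 nM TSH (EC80, final) in the presence of compound. cAMP was measured by HTRF competition after lysis and 30 min at RT.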
# [7] = biological target: Thyrotropin-releasing hormone receptor (Homo sapiens) (UniProt P34981); test: qHTS for Small Molecule Agonists and Allosteric Enhancers of Human TRH Receptor: Validation Screen for Agonists (AID 493127;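 active = calcium activation more than 3 SD above the typical response in the agonist read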;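 also: intracellular calcium rise by fluo-8 fluorescence before TRH EC20 addition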); conditions: TRH receptor agonist cell assay; at 2 µM; stronger effect = higher value
# Method in brief: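 Kinetic fluorescence assay of agonist-induced calcium release: overnight-plated TRHR cells, room-temperature fluo-8 loading, baseline then compound addition with per-second reads.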
# [8] = biological target: Galactokinase (Homo sapiens) (UniProt P51570); test: qHTS Validation Assay for Inhibitors of Human Galactokinase (GALK) (AID 493189)
# Method in brief: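 GALK (5 nM) with 35 uM ATP and 100 uM galactose in HEPES pH 8.0 with MgCl2, NaCl, DTT and BSA. Reaction ran 1 h at room temperature. Residual ATP read by Kinase-Glo Plus luminescence.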
# [9] = Validation screen for small molecules that induce DNA re-replication in SW480 colon adenocarcinoma cells (AID 504364)
# Method in brief: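 Hoechst-stained SW480 nuclei, imaged at 405 nm excitation after 48 hr compound exposure, were counted for elevated DNA content as the re-replication signal.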
# [10] = biological target: Calcium and integrin-binding protein 1 (Homo sapiens) (UniProt Q99828); test: Confirmatory qHTS for Identification of Calcium Integrin Binding Protein 1 (CIB1) Competitor (AID 1508617); also: nearly all actives have a fitted effect of over 65% in size
# Method in brief: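 Compounds at up to 114 uM final met 1 uM GST-tagged CIB1 for 15 min at room temperature (HEPES pH 7.4, 5 mM CaCl2). FITC-labelled alphaIIb peptide, 100 nM, added; polarization read after 15 min more.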
# [11] = biological target: DNA repair nuclease/redox regulator APEX1 (Homo sapiens) (UniProt P27695); test: qHTS Validation Assay for Inhibitors of the Human Apurinic/apyrimidinic Endonuclease 1 (APE1) (AID 1705;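 also: TAMRA fluorescence gain over two minutes as APE1 cuts a quenched THF abasic duplex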)
# Method in brief: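 Fluorogenic double-stranded THF abasic-site substrate (5'-TAMRA/3'-BHQ-2), 50 nM final. Enzyme preincubated with compound 15 min at room temperature, then substrate added. Kinetic fluorescence (ex 525/em 598 nm) read three times at 60 s intervals; activity taken as third-minus-first read difference.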
# [12] = qHTS for differential inhibitors of proliferation of Plasmodium falciparum line GB4 (AID 1816); conditions: Potency: Plasmodium falciparum GB4 proliferation inhibition;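 also: parasite growth measured after 72 h incubation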
# [13] = qHTS for differential inhibitors of proliferation of Plasmodium falciparum line 3D7 (AID 1876);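 also: parasite growth measured after three days of culture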
# [14] = qHTS for differential inhibitors of proliferation of Plasmodium falciparum line D10 (AID 1877);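 also: parasites grown with compound for 72 h before DNA staining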
# [15] = qHTS for differential inhibitors of proliferation of Plasmodium falciparum line Dd2 (AID 1882); conditions: Potency: Plasmodium falciparum Dd2 proliferation inhibition;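 also: compound exposure of 72 h on infected erythrocytes; nearly all actives have a fitted effect of over 65% in size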
# Method in brief: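 RBC culture, 0.3% parasitemia / 2.5% Hct final; cpd added by pin tool in DMSO; 72 h, 37 C, 5% CO2; lysis buffer + SYBR Green I, o/n RT dark; FI 485/535; norm. to artemisinin 0.29 uM and DMSO.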
# [16] = qHTS for differential inhibitors of proliferation of Plasmodium falciparum line HB3 (AID 1886); conditions: Potency: Plasmodium falciparum HB3 proliferation inhibition;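 also: parasites grown with compound for 72 h before SYBR Green readout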
# [17] = biological target: Ferritin light chain (Equus caballus) (UniProt P02791); test: qHTS Validation Assay for Identification of Novel General Anesthetics (AID 2323)
# Method in brief: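 Horse-spleen apoferritin (10 uM) in PBS with 50% saturated 1-aminoanthracene; compounds pin-transferred, 10 min at room temperature. Fluorescence read at 380/535 nm, normalized to free 1-AMA and 1-AMA/apoferritin values; four-parameter Hill fit.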
# [18] = Validation screen for small molecules that induce DNA re-replication in MCF 10A normal breast cells (AID 463097); also: nearly all actives have a fitted effect of over 60% in size
# Method in brief: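 MCF 10A cells exposed to compound 48 hr at 37 C, 5% CO2, then Hoechst-stained 40 min. Laser-scanning imaging of nuclear DNA content (405 nm ex, 500-530 nm em); re-replication scored as rise in nuclei with elevated fluorescence intensity.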
# [19] = Quantitative high throughput screen for delayed death inhibitors of the malarial parasite plastid, 96 hour incubation (AID 488745); also: nearly all actives have a fitted effect of over 70% in size
# Method in brief: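 Two-generation (96 h) exposure of luciferase-reporter P. falciparum in erythrocytes, 2% hematocrit, 0.1% parasitemia final, 37 C, 5% CO2, RPMI 1640 with 0.5% Albumax. Growth inhibition scored by reduced luminescence.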
# [20] = Quantitative high throughput screen for delayed death inhibitors of the malarial parasite plastid, 48 hour incubation (AID 488752); also: nearly all actives have a fitted effect of over 65% in size
# Method in brief: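 Cultures: infected erythrocytes at final 2% hematocrit and 0.1% parasitemia in Albumax-supplemented RPMI. Parasites express integrated firefly luciferase. Incubation with compound lasts 48 h before luminescent detection of remaining reporter activity.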
# [21] = biological target: Transient receptor potential cation channel subfamily V member 1 (Homo sapiens) (UniProt Q8NER1); test: HTS Assay for Compounds that Act as Enhancers of the Vanilloid Receptor 1 (AID 488979)
# Method in brief: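 Calcium influx kinetics via Fluo-8 (480/520 nm) in TRPV1-expressing cells, 2000/well cultured overnight at 35.5C. Compound-alone read 3 min (agonist phase), followed by EC20 capsaicin challenge for 2 min (enhancer phase).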
# [22] = biological target: Voltage-gated inwardly rectifying potassium channel KCNH2 (Homo sapiens) (UniProt Q12809); test: qHTS Assay for Small Molecule Inhibitors of the Human hERG Channel Activity (AID 588834);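 also: top concentration of the series differs between compounds; lower thallium flux fluorescence means stronger hERG block; nearly all actives have a fitted effect of over 50% in size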
# Method in brief: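 Thallium serves as surrogate for K+ influx through BacMam-delivered hERG in U2OS cells. Compounds are added for about 10 minutes after dye loading; stimulation buffer then starts flux, monitored kinetically on FDSS.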
# [23] = Confirmation and Secondary Assay for Modulators of Hemoglobin Beta Chain Splicing at IVS2 654 locus (AID 910);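 also: HeLa cells stably carrying EGFP split by mutant beta-globin IVS2-654 intron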
# Method in brief: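 Readout: per-well total peak green fluorescence (488 nm ex, 500–520 nm em) from objects 5–250 µm, reflecting correct splicing of an EGFP-654 reporter. Compounds were applied for 2 days at 37 °C to overnight-plated HeLa EGFP-654 cells; controls were DMSO and 500 nM IVS2-654 PNA.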
# [24] = Confirmation and Secondary Assay for Modulators of Hemoglobin Beta Chain Splicing at IVS2 705 locus (AID 930);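 also: HeLa cells stably expressing the EGFP-705 splicing reporter; GFP fluorescence per well restored by corrected splicing of the IVS2-705 intron in EGFP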
# Method in brief: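 Splice-correction reporter: EGFP cDNA split by beta-globin intron 2 bearing the 705 mutation, stably in HeLa. Compound incubation 2 days, 37C; fluorescent objects 5-250 µm summed per well.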
# [25] = qHTS Assay for Lipid Storage Modulators (AID 1519; calls by dose curve); conditions: Drosophila S3 cells, BODIPY lipid droplet/cell ratio, laser cytometry, cells loaded with oleic acid
# Method in brief: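 Cells seeded at 5,000 per well were treated with compounds over a concentration series and loaded with oleic acid (400 uM, as added). Lipid droplet fluorescence (488 nm excitation, 500-530 nm channel) was read by laser-scanning cytometry and normalized to 20 uM Triacsin C.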
# [26] = biological target: Rap guanine nucleotide exchange factor 3 (Homo sapiens) (UniProt O95398); test: Confirmatory qHTS for agonist of cAMP-regulated guanine nucleotide exchange factor 3 (EPAC1) (AID 1645881);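 also: EPAC1 catalysed release of BODIPY-GDP from Rap1B seen as fluorescence loss; nearly all actives have a fitted effect of over 75% in size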
# [27] = biological target: Rap guanine nucleotide exchange factor 4 (Homo sapiens) (UniProt Q8WZA2); test: Confirmatory qHTS for agonist of cAMP-regulated guanine nucleotide exchange factor 4 (EPAC2) (AID 1645884);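 also: nucleotide exchange releases bodipy-GDP from Rap1 and this lowers its fluorescence; nearly all actives have a fitted effect of over 65% in size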
# [28] = biological target: Calcium and integrin-binding protein 1 (Homo sapiens) (UniProt Q99828); test: Primary qHTS for Identification of Calcium Integrin Binding Protein 1 (CIB1) Competitor (AID 1508620);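 also: GST tagged CIB1 binding a fluorescein labelled alphaIIb integrin peptide tracer; top concentration of the series differs between compounds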
# Method in brief: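 CIB1-GST (1 uM final) and compound incubated 15 min at room temperature before adding FITC-alphaIIb peptide tracer (100 nM final). Competition for binding read by fluorescence polarization (ex 480, em 540) after another 15 min at room temperature.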
# Chain of Calcium and integrin-binding protein 1 (Homo sapiens) (Q99828 whole entry, looked up): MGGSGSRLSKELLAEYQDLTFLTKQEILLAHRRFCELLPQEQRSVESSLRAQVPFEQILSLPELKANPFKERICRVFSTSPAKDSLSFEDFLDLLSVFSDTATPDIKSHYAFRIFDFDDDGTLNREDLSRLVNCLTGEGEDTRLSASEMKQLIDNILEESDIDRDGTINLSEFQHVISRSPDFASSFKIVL
# Chain of M-phase phosphoprotein 8 (Homo sapiens) (Q99549 whole entry, looked up): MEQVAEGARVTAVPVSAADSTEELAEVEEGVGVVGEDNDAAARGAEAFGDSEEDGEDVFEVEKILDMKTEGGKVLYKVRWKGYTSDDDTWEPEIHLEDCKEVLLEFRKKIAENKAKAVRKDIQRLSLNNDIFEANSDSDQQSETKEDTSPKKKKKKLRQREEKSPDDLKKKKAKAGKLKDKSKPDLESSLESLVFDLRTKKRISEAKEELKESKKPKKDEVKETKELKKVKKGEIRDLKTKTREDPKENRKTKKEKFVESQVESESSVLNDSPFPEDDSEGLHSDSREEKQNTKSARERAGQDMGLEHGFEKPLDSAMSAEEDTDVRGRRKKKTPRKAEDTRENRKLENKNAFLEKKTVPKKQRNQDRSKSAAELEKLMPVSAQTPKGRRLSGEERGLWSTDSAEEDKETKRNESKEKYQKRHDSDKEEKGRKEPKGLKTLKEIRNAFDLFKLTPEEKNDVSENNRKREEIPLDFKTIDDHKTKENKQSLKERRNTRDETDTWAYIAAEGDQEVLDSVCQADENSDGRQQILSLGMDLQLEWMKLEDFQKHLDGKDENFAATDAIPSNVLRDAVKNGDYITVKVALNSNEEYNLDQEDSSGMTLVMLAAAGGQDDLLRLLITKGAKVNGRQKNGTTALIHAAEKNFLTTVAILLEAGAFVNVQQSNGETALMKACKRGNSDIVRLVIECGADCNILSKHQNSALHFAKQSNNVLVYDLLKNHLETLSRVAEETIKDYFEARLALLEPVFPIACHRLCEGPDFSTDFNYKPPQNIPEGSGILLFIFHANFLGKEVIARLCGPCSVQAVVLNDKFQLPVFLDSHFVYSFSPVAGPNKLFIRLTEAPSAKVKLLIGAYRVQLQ
# Chain of Thyrotropin receptor (Homo sapiens) (P16473 whole entry, looked up): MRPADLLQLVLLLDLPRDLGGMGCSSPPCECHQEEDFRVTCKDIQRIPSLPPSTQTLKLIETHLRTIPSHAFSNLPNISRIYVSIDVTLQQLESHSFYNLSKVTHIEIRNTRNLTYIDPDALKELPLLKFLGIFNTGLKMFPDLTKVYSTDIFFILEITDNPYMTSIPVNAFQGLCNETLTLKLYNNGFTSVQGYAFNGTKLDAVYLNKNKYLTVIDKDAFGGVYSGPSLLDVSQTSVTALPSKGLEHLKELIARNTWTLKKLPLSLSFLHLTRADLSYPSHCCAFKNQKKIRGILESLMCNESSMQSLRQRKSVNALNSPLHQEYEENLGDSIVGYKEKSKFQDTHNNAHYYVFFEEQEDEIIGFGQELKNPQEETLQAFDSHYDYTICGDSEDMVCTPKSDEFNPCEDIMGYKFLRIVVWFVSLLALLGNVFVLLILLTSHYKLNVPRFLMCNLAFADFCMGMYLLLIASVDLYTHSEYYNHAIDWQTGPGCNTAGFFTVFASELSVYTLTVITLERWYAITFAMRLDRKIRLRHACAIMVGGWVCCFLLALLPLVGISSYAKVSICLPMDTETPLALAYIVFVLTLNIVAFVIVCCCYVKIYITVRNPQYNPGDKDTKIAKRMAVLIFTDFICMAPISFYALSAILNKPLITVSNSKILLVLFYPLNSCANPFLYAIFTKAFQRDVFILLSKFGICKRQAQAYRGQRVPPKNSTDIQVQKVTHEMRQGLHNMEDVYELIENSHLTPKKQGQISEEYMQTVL
# Chain of Galactokinase (Homo sapiens) (P51570 whole entry, looked up): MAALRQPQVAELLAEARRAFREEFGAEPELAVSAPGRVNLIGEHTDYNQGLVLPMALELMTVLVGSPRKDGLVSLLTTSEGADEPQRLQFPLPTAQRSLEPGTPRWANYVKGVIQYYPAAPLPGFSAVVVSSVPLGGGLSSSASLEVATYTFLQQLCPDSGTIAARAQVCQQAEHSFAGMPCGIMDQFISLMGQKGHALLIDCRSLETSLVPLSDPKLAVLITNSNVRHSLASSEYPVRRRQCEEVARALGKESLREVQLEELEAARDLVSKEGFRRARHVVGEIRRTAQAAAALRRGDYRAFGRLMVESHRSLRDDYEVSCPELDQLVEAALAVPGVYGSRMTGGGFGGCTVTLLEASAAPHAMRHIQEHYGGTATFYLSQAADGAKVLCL
# Chain of ATP-dependent DNA helicase Q1 (Homo sapiens) (P46063 whole entry, looked up): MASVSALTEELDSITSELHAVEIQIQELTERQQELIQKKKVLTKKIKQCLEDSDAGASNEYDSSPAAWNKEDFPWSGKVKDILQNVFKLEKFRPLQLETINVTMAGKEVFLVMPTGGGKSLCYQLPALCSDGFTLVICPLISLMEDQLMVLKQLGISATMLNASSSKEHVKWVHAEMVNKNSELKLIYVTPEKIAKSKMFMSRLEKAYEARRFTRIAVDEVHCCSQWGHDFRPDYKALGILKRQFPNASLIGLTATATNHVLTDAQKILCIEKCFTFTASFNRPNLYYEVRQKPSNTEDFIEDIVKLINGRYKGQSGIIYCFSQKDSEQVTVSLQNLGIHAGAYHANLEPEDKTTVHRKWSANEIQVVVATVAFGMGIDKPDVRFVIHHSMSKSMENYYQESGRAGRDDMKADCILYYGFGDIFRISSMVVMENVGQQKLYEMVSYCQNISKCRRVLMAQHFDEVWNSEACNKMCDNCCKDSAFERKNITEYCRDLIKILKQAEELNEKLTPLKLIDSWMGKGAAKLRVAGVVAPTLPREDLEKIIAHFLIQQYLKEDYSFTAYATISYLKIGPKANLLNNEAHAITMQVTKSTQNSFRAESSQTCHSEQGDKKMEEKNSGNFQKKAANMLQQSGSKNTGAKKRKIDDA
# Chain of Thyrotropin-releasing hormone receptor (Homo sapiens) (P34981 whole entry, looked up): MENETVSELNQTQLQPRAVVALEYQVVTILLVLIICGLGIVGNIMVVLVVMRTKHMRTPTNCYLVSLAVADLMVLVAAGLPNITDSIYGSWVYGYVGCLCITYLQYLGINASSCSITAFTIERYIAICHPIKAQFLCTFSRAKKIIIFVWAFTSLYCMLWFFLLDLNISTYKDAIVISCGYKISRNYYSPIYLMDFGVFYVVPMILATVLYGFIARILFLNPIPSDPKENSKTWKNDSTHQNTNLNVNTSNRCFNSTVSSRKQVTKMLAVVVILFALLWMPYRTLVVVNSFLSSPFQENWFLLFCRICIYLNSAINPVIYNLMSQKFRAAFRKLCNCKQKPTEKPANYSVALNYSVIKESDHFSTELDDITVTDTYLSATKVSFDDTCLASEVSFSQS
# Chain of DNA repair nuclease/redox regulator APEX1 (Homo sapiens) (P27695 whole entry, looked up): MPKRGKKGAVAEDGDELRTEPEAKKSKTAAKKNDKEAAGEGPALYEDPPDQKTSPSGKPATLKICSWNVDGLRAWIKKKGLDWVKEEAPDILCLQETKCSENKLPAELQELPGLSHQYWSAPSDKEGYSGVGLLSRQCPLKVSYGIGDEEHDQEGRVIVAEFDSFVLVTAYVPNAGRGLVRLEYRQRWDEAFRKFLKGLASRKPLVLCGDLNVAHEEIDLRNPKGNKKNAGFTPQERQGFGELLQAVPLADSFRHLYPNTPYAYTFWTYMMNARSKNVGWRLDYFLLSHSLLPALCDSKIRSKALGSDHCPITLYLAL
# Chain of Rap guanine nucleotide exchange factor 4 (Homo sapiens) (Q8WZA2 whole entry, looked up): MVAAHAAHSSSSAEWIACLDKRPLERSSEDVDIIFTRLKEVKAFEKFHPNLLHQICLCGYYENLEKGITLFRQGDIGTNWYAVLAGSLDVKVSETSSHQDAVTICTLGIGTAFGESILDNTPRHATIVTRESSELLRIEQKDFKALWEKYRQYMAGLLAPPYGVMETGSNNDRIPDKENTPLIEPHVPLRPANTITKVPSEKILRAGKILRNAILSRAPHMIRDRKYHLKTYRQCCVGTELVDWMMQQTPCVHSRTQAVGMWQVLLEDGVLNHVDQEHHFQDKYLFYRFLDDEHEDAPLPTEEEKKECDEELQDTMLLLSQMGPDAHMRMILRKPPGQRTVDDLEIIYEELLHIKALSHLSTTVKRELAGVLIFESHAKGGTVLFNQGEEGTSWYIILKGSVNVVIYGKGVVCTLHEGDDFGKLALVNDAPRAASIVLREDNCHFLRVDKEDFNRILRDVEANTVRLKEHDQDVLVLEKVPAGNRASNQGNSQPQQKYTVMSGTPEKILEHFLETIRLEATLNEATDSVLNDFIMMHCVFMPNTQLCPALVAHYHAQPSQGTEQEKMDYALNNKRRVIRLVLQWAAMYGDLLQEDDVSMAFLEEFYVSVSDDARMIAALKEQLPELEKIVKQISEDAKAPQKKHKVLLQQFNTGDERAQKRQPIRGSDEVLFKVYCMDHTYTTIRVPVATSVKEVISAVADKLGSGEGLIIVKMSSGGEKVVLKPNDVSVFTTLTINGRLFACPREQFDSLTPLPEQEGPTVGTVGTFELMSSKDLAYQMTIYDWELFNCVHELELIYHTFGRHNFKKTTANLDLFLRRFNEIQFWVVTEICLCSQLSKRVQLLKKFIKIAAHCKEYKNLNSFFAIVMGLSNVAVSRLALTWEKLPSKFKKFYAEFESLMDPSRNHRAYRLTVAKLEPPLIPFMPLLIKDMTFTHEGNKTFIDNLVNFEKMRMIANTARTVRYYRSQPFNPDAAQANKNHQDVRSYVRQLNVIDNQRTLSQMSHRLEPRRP
# Chain of Ferritin light chain (Equus caballus) (P02791 2-175 limits assumed): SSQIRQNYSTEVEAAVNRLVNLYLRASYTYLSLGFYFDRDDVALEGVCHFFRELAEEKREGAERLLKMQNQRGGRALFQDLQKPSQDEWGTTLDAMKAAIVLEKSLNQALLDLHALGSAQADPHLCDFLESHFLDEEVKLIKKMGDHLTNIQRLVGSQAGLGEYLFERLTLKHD
structure (smiles),measurement,setting,value
CNCC[C@@H](Oc1ccc(C(F)(F)F)cc1)c1ccccc1,outcome,[1],inactive
same,Potency,[2],inactive
same,outcome,[3],inactive
same,Potency,[4],inactive
same,Potency,[5],inactive
same,outcome,[6],inactive
same,activation,[7],18.7% (inactive)
same,outcome,[8],inactive
same,outcome,[9],inactive
CN1CCN(c2ccc(-c3cc(O)c4ncccc4c3)cc2)CC1,Potency,[10],inactive
O=C1CCCC2=C1C1(CCCOC1)N=C(Nc1nc3ccccc3o1)N2 (stereo unspecified),Potency,[10],inactive
COc1ccc2c(=O)n3nc(Nc4cccc(N5CCN(C)CC5)c4)sc3nc2c1,Potency,[10],inactive
CNC(=O)[C@H]1O[C@@H](n2cnc3c(NCc4ccc(N)cc4)ncnc32)[C@H](O)[C@H]1O,outcome,[1],inactive
same,Potency,[11],inactive
same,Potency,[2],inactive
same,Potency,[12],inactive
same,Potency,[13],inactive
same,Potency,[14],inactive
same,Potency,[15],inactive
same,Potency,[16],inactive
same,outcome,[17],inactive
same,Potency,[4],inactive
same,outcome,[18],inactive
same,Potency,[19],inactive
same,Potency,[20],inactive
same,Potency,[5],inactive
same,outcome,[21],inactive
same,outcome,[6],inactive
same,activation,[7],-0.312% (inactive)
same,outcome,[8],inactive
same,outcome,[9],inactive
same,Potency,[22],inactive
O=C(O)c1ccc(O)c2ncc(N3CCC(N4CCOCC4)C3)cc12 (stereo unspecified),Potency,[10],inactive
NC(=O)c1cccc(-c2cnc3c(O)ccc(C(=O)O)c3c2)c1,Potency,[10],inactive
CC(O)c1ccc(-c2ccc3ncnc(N4CCOCC4)c3c2)o1 (stereo unspecified),Potency,[10],inactive
NC[C@@H](O)c1ccc(O)c(O)c1,outcome,[23],inactive
same,outcome,[24],inactive
same,"activity change, negative = inhibition",[25]; at 57.5 µM (top of the series),7.77% (inactive)
same,max response,[25]; measured here: cell count channel max response,7.41%
same,max response,[25]; measured here: lipid channel max response,16.7%
CC(=O)NC(c1cccs1)c1cc(Br)c2cccnc2c1O (stereo unspecified),outcome,[26],inactive
same,activation,[27],0% [at 17.1 µM] (inactive)
Cc1ccc(S(=O)(=O)Nc2cccc3ccc[n+](C)c23)cc1,Potency,[28],inactive
O=C1CCCC2=C1C(c1ccccc1Cl)N=C(c1ccccn1)N2 (stereo unspecified),Potency,[28],inactive
O=C1CCc2cc(S(=O)(=O)Nc3ccc4ncccc4c3)ccc2N1,Potency,[28],inactive
O=C1c2ccccc2C(=O)N1c1ccccn1,Potency,[28],inactive
CC(C)Nc1nc(C#N)nc(Nc2ccccc2)n1,Potency,[28],inactive
O=C(/C=C/c1ccccc1Br)NCCc1nc2ccccc2[nH]1,Potency,[28],inactive
N#Cc1nc(Nc2cccc(F)c2)nc(NC2CCCC2)n1,Potency,[28],inactive
CC(=O)Nc1sc2c(c1-c1ccc3c(c1)OCCO3)CCNC2,Potency,[28],inactive
COc1ccc(C2=Nn3c(nnc3-c3ccc(OC)c(OC)c3)SC2)cc1,Potency,[28],inactive
COc1ccc(C2Nc3ccccc3C(=O)N2Cc2ccc(C)o2)cc1COc1c(C)cccc1C (stereo unspecified),Potency,[28],inactive
Cc1ccc(NS(=O)(=O)c2ccc3c(c2)CCCC(=O)N3)cc1C,Potency,[28],inactive
O=C(Cc1nnc(-c2cc3ccccc3[nH]2)o1)Nc1cc(C(F)(F)F)ccc1Cl,Potency,[28],inactive
N/C(=N\c1nnc(-c2ccncc2)s1)Nc1ccc(F)c(C(F)(F)F)c1,Potency,[28],inactive
FC(F)(F)c1ccccc1-c1nc(NCc2ccc(Br)cc2)c2ccccc2n1,Potency,[28],inactive
COc1ccc(C[C@@H](NS(=O)(=O)c2ccc(C(=O)O)cc2)C(=O)O)cc1,Potency,[28],inactive
Cc1ccc(OCCn2c(CCNCC3CCCCC3)nc3ccccc32)cc1,Potency,[28],inactive
S=C(Nc1ccc(Cl)c(Cl)c1)Nc1nnc(-c2ccncc2)o1,Potency,[28],inactive
COc1ccc(Nc2nc(-c3ccncc3)nc3ccccc23)cc1F,Potency,[28],inactive
CC(C)(C)OC(=O)N1CCC(c2ccc(NCc3ccc(-c4ccc(C#N)cc4)o3)cc2)CC1,Potency,[28],inactive
